# Assay results: paper PMC11006913
# What was measured:
# Assay in all cases: PBM; 200 nM protein, PBS
# Details in all cases: dsDNA, one strand shown
# HESX1 [1] = target: HESX1 (Homo sapiens, UniProt Q9UBX0 95-180, R165K)
# SHOX [2] = target: SHOX (Homo sapiens, UniProt O15266 103-189)
# ALX4 [3] = target: ALX4 (Homo sapiens, UniProt Q9H161 200-286)
# ALX4 [4] = target: ALX4 (Homo sapiens, UniProt Q9H161 200-286, Q225E)
# HESX1 [5] = target: HESX1 (Homo sapiens, UniProt Q9UBX0 95-180)
# ALX1 [6] = target: ALX1 (Homo sapiens, UniProt Q15699 118-204, L144V)
# ALX3 [7] = target: ALX3 (Homo sapiens, UniProt O95076 139-225, N203Q)
# SHOX [8] = target: SHOX (Homo sapiens, UniProt O15266 103-189, R173C)
# ALX1 [9] = target: ALX1 (Homo sapiens, UniProt Q15699 118-204, L144R)
# ALX3 [10] = target: ALX3 (Homo sapiens, UniProt O95076 139-225)
# PROP1 [11] = target: PROP1 (Homo sapiens, UniProt O75360 56-141)
# HESX1 [12] = target: HESX1 (Homo sapiens, UniProt Q9UBX0 95-180, R109Q)
# PROP1 [13] = target: PROP1 (Homo sapiens, UniProt O75360 56-141, R99H)
# ALX3 [14] = target: ALX3 (Homo sapiens, UniProt O95076 139-225, L168Q)
# HESX1 [15] = target: HESX1 (Homo sapiens, UniProt Q9UBX0 95-180, P111T)
# ALX3 [16] = target: ALX3 (Homo sapiens, UniProt O95076 139-225, L168V)
# PROP1 [17] = target: PROP1 (Homo sapiens, UniProt O75360 56-141, F88S)
# HESX1 [18] = target: HESX1 (Homo sapiens, UniProt Q9UBX0 95-180, F115L)
# ALX1 [19] = target: ALX1 (Homo sapiens, UniProt Q15699 118-204)
# ALX3 [20] = target: ALX3 (Homo sapiens, UniProt O95076 139-225, N203S)
# Chain of ALX3 (Homo sapiens, UniProt O95076 139-225, N203S) (O95076 139-225 N203S): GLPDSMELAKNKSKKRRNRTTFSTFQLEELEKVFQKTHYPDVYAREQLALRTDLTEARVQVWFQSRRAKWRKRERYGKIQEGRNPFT
# Chain of PROP1 (Homo sapiens, UniProt O75360 56-141, F88S) (O75360 56-141 F88S): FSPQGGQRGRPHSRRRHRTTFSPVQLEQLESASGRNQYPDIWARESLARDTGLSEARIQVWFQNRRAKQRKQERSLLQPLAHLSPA
# Chain of ALX4 (Homo sapiens, UniProt Q9H161 200-286, Q225E) (Q9H161 200-286 Q225E): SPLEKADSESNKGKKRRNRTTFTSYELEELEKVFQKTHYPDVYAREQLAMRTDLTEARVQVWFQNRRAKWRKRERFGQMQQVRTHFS
# Chain of HESX1 (Homo sapiens, UniProt Q9UBX0 95-180, P111T) (Q9UBX0 95-180 P111T): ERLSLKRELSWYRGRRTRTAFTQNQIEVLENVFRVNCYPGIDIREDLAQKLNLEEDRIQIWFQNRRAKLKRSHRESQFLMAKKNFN
# Chain of ALX1 (Homo sapiens, UniProt Q15699 118-204, L144V) (Q15699 118-204 L144V): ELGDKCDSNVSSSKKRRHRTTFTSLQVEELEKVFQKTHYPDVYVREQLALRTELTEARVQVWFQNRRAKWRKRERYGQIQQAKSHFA
# Chain of ALX3 (Homo sapiens, UniProt O95076 139-225) (O95076 139-225): as the sequence (O95076 139-225 N203S) above, with S65N counted along it
# Chain of ALX3 (Homo sapiens, UniProt O95076 139-225, L168V) (O95076 139-225 L168V): as the sequence (O95076 139-225 N203S) above, with L30V, S65N counted along it
# Chain of HESX1 (Homo sapiens, UniProt Q9UBX0 95-180, R165K) (Q9UBX0 95-180 R165K): as the sequence (Q9UBX0 95-180 P111T) above, with T17P, R71K counted along it
# Chain of PROP1 (Homo sapiens, UniProt O75360 56-141) (O75360 56-141): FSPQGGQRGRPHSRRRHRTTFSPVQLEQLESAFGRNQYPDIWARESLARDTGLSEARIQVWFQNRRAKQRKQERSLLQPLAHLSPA
# Chain of ALX1 (Homo sapiens, UniProt Q15699 118-204, L144R) (Q15699 118-204 L144R): as the sequence (Q15699 118-204 L144V) above, with V27R counted along it
# Chain of HESX1 (Homo sapiens, UniProt Q9UBX0 95-180, R109Q) (Q9UBX0 95-180 R109Q): as the sequence (Q9UBX0 95-180 P111T) above, with R15Q, T17P counted along it
# Chain of ALX1 (Homo sapiens, UniProt Q15699 118-204) (Q15699 118-204): as the sequence (Q15699 118-204 L144V) above, with V27L counted along it
# Chain of ALX3 (Homo sapiens, UniProt O95076 139-225, N203Q) (O95076 139-225 N203Q): as the sequence (O95076 139-225 N203S) above, with S65Q counted along it
# Chain of PROP1 (Homo sapiens, UniProt O75360 56-141, R99H) (O75360 56-141 R99H): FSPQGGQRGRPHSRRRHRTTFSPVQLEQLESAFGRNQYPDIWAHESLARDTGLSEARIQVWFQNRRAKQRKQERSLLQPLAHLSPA
# Chain of HESX1 (Homo sapiens, UniProt Q9UBX0 95-180, F115L) (Q9UBX0 95-180 F115L): as the sequence (Q9UBX0 95-180 P111T) above, with T17P, F21L counted along it
# Chain of SHOX (Homo sapiens, UniProt O15266 103-189) (O15266 103-189): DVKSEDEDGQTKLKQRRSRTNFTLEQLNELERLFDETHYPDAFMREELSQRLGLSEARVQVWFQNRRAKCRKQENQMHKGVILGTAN
# Chain of HESX1 (Homo sapiens, UniProt Q9UBX0 95-180) (Q9UBX0 95-180): as the sequence (Q9UBX0 95-180 P111T) above, with T17P counted along it
# Chain of ALX3 (Homo sapiens, UniProt O95076 139-225, L168Q) (O95076 139-225 L168Q): as the sequence (O95076 139-225 N203S) above, with L30Q, S65N counted along it
# Chain of SHOX (Homo sapiens, UniProt O15266 103-189, R173C) (O15266 103-189 R173C): as the sequence (O15266 103-189) above, with R71C counted along it
# Chain of ALX4 (Homo sapiens, UniProt Q9H161 200-286) (Q9H161 200-286): as the sequence (Q9H161 200-286 Q225E) above, with E26Q counted along it
Sequence,binding signal (HESX1 [1]),binding signal (SHOX [2]),binding signal (ALX4 [3]),binding signal (ALX4 [4]),binding signal (HESX1 [5]),binding signal (ALX1 [6]),binding signal (ALX3 [7]),binding signal (SHOX [8]),binding signal (ALX1 [9]),binding signal (ALX3 [10]),binding signal (PROP1 [11]),binding signal (HESX1 [12]),binding signal (PROP1 [13]),binding signal (ALX3 [14]),binding signal (HESX1 [15]),binding signal (ALX3 [16]),binding signal (PROP1 [17]),binding signal (HESX1 [18]),binding signal (ALX1 [19]),binding signal (ALX3 [20])
GGTAATTA,"13.1 upbm affinity estimate (log intensity, higher = more binding, comparable within an allelic series)","12.7 upbm affinity estimate (log intensity, higher = more binding, comparable within an allelic series)","14.4 upbm affinity estimate (log intensity, higher = more binding, comparable within an allelic series)","13.9 upbm affinity estimate (log intensity, higher = more binding, comparable within an allelic series)","13.2 upbm affinity estimate (log intensity, higher = more binding, comparable within an allelic series)","12.1 upbm affinity estimate (log intensity, higher = more binding, comparable within an allelic series)","8.47 upbm affinity estimate (log intensity, higher = more binding, comparable within an allelic series)","10 upbm affinity estimate (log intensity, higher = more binding, comparable within an allelic series)","11.8 upbm affinity estimate (log intensity, higher = more binding, comparable within an allelic series)","12.8 upbm affinity estimate (log intensity, higher = more binding, comparable within an allelic series)","11.9 upbm affinity estimate (log intensity, higher = more binding, comparable within an allelic series)","9.54 upbm affinity estimate (log intensity, higher = more binding, comparable within an allelic series)","11.8 upbm affinity estimate (log intensity, higher = more binding, comparable within an allelic series)","11 upbm affinity estimate (log intensity, higher = more binding, comparable within an allelic series)","11.7 upbm affinity estimate (log intensity, higher = more binding, comparable within an allelic series)","10.7 upbm affinity estimate (log intensity, higher = more binding, comparable within an allelic series)","7.94 upbm affinity estimate (log intensity, higher = more binding, comparable within an allelic series)","8.04 upbm affinity estimate (log intensity, higher = more binding, comparable within an allelic series)","12.8 upbm affinity estimate (log intensity, higher = more binding, comparable within an allelic series)","8.62 upbm affinity estimate (log intensity, higher = more binding, comparable within an allelic series)"
GTTAATTA,"13.7 upbm affinity estimate (log intensity, higher = more binding, comparable within an allelic series)","13.1 upbm affinity estimate (log intensity, higher = more binding, comparable within an allelic series)","14.5 upbm affinity estimate (log intensity, higher = more binding, comparable within an allelic series)","14.5 upbm affinity estimate (log intensity, higher = more binding, comparable within an allelic series)","13.6 upbm affinity estimate (log intensity, higher = more binding, comparable within an allelic series)","12.3 upbm affinity estimate (log intensity, higher = more binding, comparable within an allelic series)","8.67 upbm affinity estimate (log intensity, higher = more binding, comparable within an allelic series)","10.7 upbm affinity estimate (log intensity, higher = more binding, comparable within an allelic series)","12 upbm affinity estimate (log intensity, higher = more binding, comparable within an allelic series)","13 upbm affinity estimate (log intensity, higher = more binding, comparable within an allelic series)","12.1 upbm affinity estimate (log intensity, higher = more binding, comparable within an allelic series)","10.5 upbm affinity estimate (log intensity, higher = more binding, comparable within an allelic series)","12.1 upbm affinity estimate (log intensity, higher = more binding, comparable within an allelic series)","11.5 upbm affinity estimate (log intensity, higher = more binding, comparable within an allelic series)","12.3 upbm affinity estimate (log intensity, higher = more binding, comparable within an allelic series)","11.2 upbm affinity estimate (log intensity, higher = more binding, comparable within an allelic series)","8.2 upbm affinity estimate (log intensity, higher = more binding, comparable within an allelic series)","8.41 upbm affinity estimate (log intensity, higher = more binding, comparable within an allelic series)","13 upbm affinity estimate (log intensity, higher = more binding, comparable within an allelic series)","8.84 upbm affinity estimate (log intensity, higher = more binding, comparable within an allelic series)"
ATTAATTA,"14 upbm affinity estimate (log intensity, higher = more binding, comparable within an allelic series)","13.3 upbm affinity estimate (log intensity, higher = more binding, comparable within an allelic series)","14.7 upbm affinity estimate (log intensity, higher = more binding, comparable within an allelic series)","14.6 upbm affinity estimate (log intensity, higher = more binding, comparable within an allelic series)","13.8 upbm affinity estimate (log intensity, higher = more binding, comparable within an allelic series)","12.5 upbm affinity estimate (log intensity, higher = more binding, comparable within an allelic series)","8.67 upbm affinity estimate (log intensity, higher = more binding, comparable within an allelic series)","10.8 upbm affinity estimate (log intensity, higher = more binding, comparable within an allelic series)","12.1 upbm affinity estimate (log intensity, higher = more binding, comparable within an allelic series)","13.2 upbm affinity estimate (log intensity, higher = more binding, comparable within an allelic series)","12.3 upbm affinity estimate (log intensity, higher = more binding, comparable within an allelic series)","11 upbm affinity estimate (log intensity, higher = more binding, comparable within an allelic series)","12.5 upbm affinity estimate (log intensity, higher = more binding, comparable within an allelic series)","11.6 upbm affinity estimate (log intensity, higher = more binding, comparable within an allelic series)","12.5 upbm affinity estimate (log intensity, higher = more binding, comparable within an allelic series)","11.5 upbm affinity estimate (log intensity, higher = more binding, comparable within an allelic series)","8.37 upbm affinity estimate (log intensity, higher = more binding, comparable within an allelic series)","8.72 upbm affinity estimate (log intensity, higher = more binding, comparable within an allelic series)","13.2 upbm affinity estimate (log intensity, higher = more binding, comparable within an allelic series)","8.88 upbm affinity estimate (log intensity, higher = more binding, comparable within an allelic series)"
ATTAATGA,"11.4 upbm affinity estimate (log intensity, higher = more binding, comparable within an allelic series)","11.5 upbm affinity estimate (log intensity, higher = more binding, comparable within an allelic series)","13.8 upbm affinity estimate (log intensity, higher = more binding, comparable within an allelic series)","12.8 upbm affinity estimate (log intensity, higher = more binding, comparable within an allelic series)",–,"11.6 upbm affinity estimate (log intensity, higher = more binding, comparable within an allelic series)","8.5 upbm affinity estimate (log intensity, higher = more binding, comparable within an allelic series)","9.51 upbm affinity estimate (log intensity, higher = more binding, comparable within an allelic series)","11.4 upbm affinity estimate (log intensity, higher = more binding, comparable within an allelic series)","12.3 upbm affinity estimate (log intensity, higher = more binding, comparable within an allelic series)","11.2 upbm affinity estimate (log intensity, higher = more binding, comparable within an allelic series)","8.79 upbm affinity estimate (log intensity, higher = more binding, comparable within an allelic series)","10.9 upbm affinity estimate (log intensity, higher = more binding, comparable within an allelic series)","10.3 upbm affinity estimate (log intensity, higher = more binding, comparable within an allelic series)",–,"9.84 upbm affinity estimate (log intensity, higher = more binding, comparable within an allelic series)","7.87 upbm affinity estimate (log intensity, higher = more binding, comparable within an allelic series)","7.87 upbm affinity estimate (log intensity, higher = more binding, comparable within an allelic series)","12.2 upbm affinity estimate (log intensity, higher = more binding, comparable within an allelic series)","8.58 upbm affinity estimate (log intensity, higher = more binding, comparable within an allelic series)"
